# PubChem BioAssay AID1159580 (chemical genetic matrix, 2015)
# Several values for one entry are separate records, joined by “and”; a condition that tells them apart may be missing. Equal values may be shown once. About 2,000 (36%) of roughly 5,500 compounds were called active. About 18% were inconclusive and are not listed. The list shows a part of the results. A number with no mark means an inactive call. Rule as the data show it: active = normalized growth mostly below about 0.91 (no sharp cut-off); inconclusive = no clear call, values can overlap the other calls; inactive = mostly above about 0.92.
# Experiment: chemical genetic growth profiling, strain panel (AID 1159580);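 also: tested at 20 µM; growth read once vehicle control cultures reached saturation at 30 °C; 1 = growth at the plate median or of vehicle wells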
# Details: S. cerevisiae deletion strains, growth OD
smiles,measurement,setting,value
CO[C@H]1/C=C/O[C@@]2(C)Oc3c(C)c(O)c4c(O)c(c(/C=N/N5CCN(C)CC5)c(O)c4c3C2=O)NC(=O)/C(C)=C\C=C\C(C)[C@H](O)[C@@H](C)[C@@H](O)[C@@H](C)[C@@H](OC(C)=O)[C@@H]1C (some centres not stated),normalized growth,"locus YAL013W, strain DEP1, stronger effect = lower value",1
same,normalized growth,"locus YAL021C, strain ccr4, stronger effect = lower value",1.01
same,normalized growth,"locus YAL026C, strain drs2, stronger effect = lower value",1.02
same,normalized growth,"locus YAL030W, strain snc1, stronger effect = lower value",1.02
same,normalized growth,"locus YBL061C, strain skt5, stronger effect = lower value",1.03
same,normalized growth,"locus YBR009C, strain hhf1, stronger effect = lower value",1.02
same,normalized growth,"locus YBR021W, strain FUR4, stronger effect = lower value",0.998
same,normalized growth,"locus YBR023C, strain chs3, stronger effect = lower value",1.03
same,normalized growth,"locus YBR171W, strain sec66, stronger effect = lower value",1.03
same,normalized growth,"locus YBR229C, strain ROT2, stronger effect = lower value",1
same,normalized growth,"locus YBR231C, strain swc5, stronger effect = lower value",1.03
same,normalized growth,"locus YBR279W, strain paf1, stronger effect = lower value",1
same,normalized growth,"locus YCL011C, strain gbp2, stronger effect = lower value",1.02
same,normalized growth,"locus YCL016C, strain dcc1, stronger effect = lower value",1.01
same,normalized growth,"locus YCL029C, strain bik1, stronger effect = lower value",1.02
same,normalized growth,"locus YCL061C, strain MRC1, stronger effect = lower value",1.02
same,normalized growth,"locus YCL069W, strain vba3, stronger effect = lower value",1.03
same,normalized growth,"locus YCR088W, strain abp1, stronger effect = lower value",1.03
same,normalized growth,"locus YDL005C, strain med2, stronger effect = lower value",1.02
same,normalized growth,"locus YDL035C, strain GPR1, stronger effect = lower value",0.996
same,normalized growth,"locus YDL040C, strain nat1, stronger effect = lower value",1.02
same,normalized growth,"locus YDL074C, strain BRE1, stronger effect = lower value",1.04
same,normalized growth,"locus YDL101C, strain DUN1, stronger effect = lower value",1.03
same,normalized growth,"locus YDL185W, strain tfp1, stronger effect = lower value",1.01
same,normalized growth,"locus YDL192W, strain arf1, stronger effect = lower value",1.02
same,normalized growth,"locus YDR001C, strain nth1, stronger effect = lower value",1.02
same,normalized growth,"locus YDR069C, strain doa4, stronger effect = lower value",1.01
same,normalized growth,"locus YDR101C, strain arx1, stronger effect = lower value",1.01
same,normalized growth,"locus YDR137W, strain rgp1, stronger effect = lower value",0.803 (active)
same,normalized growth,"locus YDR159W, strain sac3, stronger effect = lower value",1.03
same,normalized growth,"locus YDR162C, strain NBP2, stronger effect = lower value",1.01
same,normalized growth,"locus YDR195W, strain ref2",1.09
same,normalized growth,"locus YDR297W, strain sur2, stronger effect = lower value",1.01
same,normalized growth,"locus YDR318W, strain mcm21, stronger effect = lower value",1.01
same,normalized growth,"locus YDR334W, strain swr1, stronger effect = lower value",1.02
same,normalized growth,"locus YDR335W, strain msn5, stronger effect = lower value",1.03
same,normalized growth,"locus YDR388W, stronger effect = lower value",1.02
same,normalized growth,"locus YDR392W, strain spt3, stronger effect = lower value",0.957
same,normalized growth,"locus YDR502C, strain sam2, stronger effect = lower value",1.01
same,normalized growth,"locus YEL003W, strain gim4, stronger effect = lower value",0.995
same,normalized growth,"locus YEL037C, strain rad23, stronger effect = lower value",1.02
same,normalized growth,"locus YEL061C, strain CIN8 (second series), stronger effect = lower value",1.02
same,normalized growth,"locus YEL061C, strain CIN8, stronger effect = lower value",1.01
same,normalized growth,"locus YER015W, strain faa2, stronger effect = lower value",1.03
same,normalized growth,"locus YER016W, strain bim1, stronger effect = lower value",1.02
same,normalized growth,"locus YER110C, stronger effect = lower value",1.03
same,normalized growth,"locus YER111C, strain swi4, stronger effect = lower value",1.03
same,normalized growth,"locus YER155C, strain BEM2 (second series), stronger effect = lower value",1.02
same,normalized growth,"locus YER155C, strain BEM2, stronger effect = lower value",1
same,normalized growth,"locus YER167W, strain BCK2, stronger effect = lower value",0.996
same,normalized growth,"locus YFR010W, strain ubp6, stronger effect = lower value",1.02
same,normalized growth,"locus YGL078C, strain dbp3, stronger effect = lower value",1.01
same,normalized growth,"locus YGL086W, strain mad1, stronger effect = lower value",1.02
same,normalized growth,"locus YGL167C, strain pmr1, stronger effect = lower value",1.02
same,normalized growth,"locus YGL173C, strain kem1, stronger effect = lower value",1.03
same,normalized growth,"locus YGL227W, strain vid30, stronger effect = lower value",1.04
same,normalized growth,"locus YGL240W, strain doc1, stronger effect = lower value",1.03
same,normalized growth,"locus YGL248W, strain PDE1, stronger effect = lower value",1.03
same,normalized growth,"locus YGL253W, strain hxk2, stronger effect = lower value",1.02
same,normalized growth,"locus YGR135W, strain pre9, stronger effect = lower value",1.02
same,normalized growth,"locus YGR252W, strain gcn5, stronger effect = lower value",1
same,normalized growth,"locus YHR013C, strain ard1, stronger effect = lower value",1.05
same,normalized growth,"locus YHR027C, strain rpn1, stronger effect = lower value",1.02
same,normalized growth,"locus YHR030C, strain SLT2, stronger effect = lower value",1.01 and 1.08
same,normalized growth,"locus YHR079C, strain IRE1 (second series), stronger effect = lower value",1.02
same,normalized growth,"locus YHR079C, strain IRE1, stronger effect = lower value",1.05
same,normalized growth,"locus YHR094C, strain hxt1, stronger effect = lower value",1.01
same,normalized growth,"locus YHR129C, strain ARP1, stronger effect = lower value",1.01
same,normalized growth,"locus YHR142W, strain chs7, stronger effect = lower value",1.06
same,normalized growth,"locus YHR200W, strain rpn10, stronger effect = lower value",1.02
same,normalized growth,"locus YIL066C, strain RNR3, stronger effect = lower value",1.01
same,normalized growth,"locus YIL073C, strain SPO22, stronger effect = lower value",1.04
same,normalized growth,"locus YIL125W, strain kgd1, stronger effect = lower value",1.03
same,normalized growth,"locus YIR030C, strain dcg1, stronger effect = lower value",1.02
same,normalized growth,"locus YJL092W, strain hpr5, stronger effect = lower value",1.02
same,normalized growth,"locus YJL095W, strain BCK1 (second series), stronger effect = lower value",1.02
same,normalized growth,"locus YJL095W, strain BCK1, stronger effect = lower value",1.04 and 1.03
same,normalized growth,"locus YJL115W, strain asf1, stronger effect = lower value",1.01
same,normalized growth,"locus YJL129C, strain trk1, stronger effect = lower value",1
same,normalized growth,"locus YJL134W, strain LCB3, stronger effect = lower value",1.01
same,normalized growth,"locus YJL154C, strain vps35, stronger effect = lower value",1.04
same,normalized growth,"locus YJL164C, strain tpk1, stronger effect = lower value",1.03
same,normalized growth,"locus YJL166W, strain qcr8, stronger effect = lower value",1.02
same,normalized growth,"locus YJL168C, strain set2, stronger effect = lower value",1.02
same,normalized growth,"locus YJL187C, strain SWE1 (second series), stronger effect = lower value",1.03
same,normalized growth,"locus YJL187C, strain SWE1, stronger effect = lower value",1.02
same,normalized growth,"locus YJR043C, strain POL32, stronger effect = lower value",0.998
same,normalized growth,"locus YJR066W, strain TOR1, stronger effect = lower value",1
same,normalized growth,"locus YKL009W, strain mrt4, stronger effect = lower value",1.02
same,normalized growth,"locus YKL068W, stronger effect = lower value",1.01
same,normalized growth,"locus YKL085W, strain MDH1 (second series), stronger effect = lower value",1.01
same,normalized growth,"locus YKL085W, strain MDH1, stronger effect = lower value",1.01
same,normalized growth,"locus YKL160W, strain elf1, stronger effect = lower value",1.02
same,normalized growth,"locus YKR001C, strain vps1, stronger effect = lower value",1.02
same,normalized growth,"locus YKR026C, strain gcn3, stronger effect = lower value",1.03
same,normalized growth,"locus YKR091W, strain srl3, stronger effect = lower value",1.02
same,normalized growth,"locus YLL001W, strain dnm1, stronger effect = lower value",1.02
same,normalized growth,"locus YLL026W, stronger effect = lower value",1.01
same,normalized growth,"locus YLL041C, strain sdh2, stronger effect = lower value",1.02
same,normalized growth,"locus YLR027C, strain aat2, stronger effect = lower value",1.02
same,normalized growth,"locus YLR039C, strain RIC1, stronger effect = lower value",1.02
same,normalized growth,"locus YLR058C, strain SHM2, stronger effect = lower value",1.02
same,normalized growth,"locus YLR102C, strain apc9, stronger effect = lower value",1.02
same,normalized growth,"locus YLR113W, strain HOG1, stronger effect = lower value",1.05
same,normalized growth,"locus YLR221C, strain rsa3, stronger effect = lower value",1
same,normalized growth,"locus YLR258W, strain gsy2, stronger effect = lower value",1.02
same,normalized growth,"locus YLR262C, strain YPT6 (second series), stronger effect = lower value",0.982
same,normalized growth,"locus YLR262C, strain YPT6, stronger effect = lower value",1.05
same,normalized growth,"locus YLR268W, strain sec22, stronger effect = lower value",1.03
same,normalized growth,"locus YLR320W, strain mms22, stronger effect = lower value",1.01
same,normalized growth,"locus YLR330W, strain CHS5, stronger effect = lower value",1.01
same,normalized growth,"locus YLR342W, strain FKS1 (second series), stronger effect = lower value",0.98
same,normalized growth,"locus YLR342W, strain FKS1, stronger effect = lower value",1.02
same,normalized growth,"locus YLR357W, strain rsc2, stronger effect = lower value",1.03
same,normalized growth,"locus YLR370C, strain arc18, stronger effect = lower value",1.02
same,normalized growth,"locus YLR371W, strain rom2, stronger effect = lower value",1.02
same,normalized growth,"locus YLR384C, strain iki3, stronger effect = lower value",1.02
same,normalized growth,"locus YLR418C, strain cdc73, stronger effect = lower value",1.02
same,normalized growth,"locus YML016C, strain PPZ1, stronger effect = lower value",1.01
same,normalized growth,"locus YML032C, strain rad52, stronger effect = lower value",1.02
same,normalized growth,"locus YML120C, strain ndi1, stronger effect = lower value",1.01
same,normalized growth,"locus YML124C, strain tub3, stronger effect = lower value",1.03
same,normalized growth,"locus YMR058W, strain fet3, stronger effect = lower value",1.03
same,normalized growth,"locus YMR078C, strain ctf18, stronger effect = lower value",1.02
same,normalized growth,"locus YMR125W, strain sto1, stronger effect = lower value",1.04
same,normalized growth,"locus YMR129W, stronger effect = lower value",1.02
same,normalized growth,"locus YMR205C, strain PFK2, stronger effect = lower value",1.01
same,normalized growth,"locus YMR223W, strain ubp8, stronger effect = lower value",1.02
same,normalized growth,"locus YMR231W, strain pep5, stronger effect = lower value",1.02
same,normalized growth,"locus YMR307W, strain GAS1, stronger effect = lower value",0.927
same,normalized growth,"locus YNL067W, strain RPL9B, stronger effect = lower value",1.04
same,normalized growth,"locus YNL071W, strain lat1, stronger effect = lower value",1.02
same,normalized growth,"locus YNL153C, strain GIM3, stronger effect = lower value",1.02
same,normalized growth,"locus YNL183C, strain NPR1, stronger effect = lower value",1.01
same,normalized growth,"locus YNL209W, strain ssb2, stronger effect = lower value",1.02
same,normalized growth,"locus YNL233W, strain BNI4, stronger effect = lower value",1.02
same,normalized growth,"locus YNL248C, strain rpa49, stronger effect = lower value",1.02
same,normalized growth,"locus YNL250W, strain rad50, stronger effect = lower value",1.01
same,normalized growth,"locus YNL271C, strain bni1, stronger effect = lower value",1.02
same,normalized growth,"locus YNL298W, strain CLA4, stronger effect = lower value",1.03
same,normalized growth,"locus YNL307C, strain MCK1, stronger effect = lower value",1.02
same,normalized growth,"locus YNL322C, strain KRE1 (second series), stronger effect = lower value",1.01
same,normalized growth,"locus YNR049C, strain mso1, stronger effect = lower value",1.03
same,normalized growth,"locus YNR052C, strain pop2, stronger effect = lower value",1.02
same,normalized growth,"locus YOL006C, strain TOP1, stronger effect = lower value",1.11
same,normalized growth,"locus YOL012C, strain htz1",1.35
same,normalized growth,"locus YOL147C, strain pex11, stronger effect = lower value",1.02
same,normalized growth,"locus YOR001W, strain rrp6, stronger effect = lower value",1.01
same,normalized growth,"locus YOR061W, strain CKA2, stronger effect = lower value",1.01
same,normalized growth,"locus YOR069W, strain VPS5, stronger effect = lower value",1.01
same,normalized growth,"locus YOR070C, strain gyp1, stronger effect = lower value",1.03
same,normalized growth,"locus YOR080W, strain dia2, stronger effect = lower value",1.03
same,normalized growth,"locus YOR083W, strain WHI5, stronger effect = lower value",1.02
same,normalized growth,"locus YOR106W, strain vam3, stronger effect = lower value",1.03
same,normalized growth,"locus YOR136W, strain idh2, stronger effect = lower value",1.02
same,normalized growth,"locus YOR144C, strain elg1, stronger effect = lower value",1.02
same,normalized growth,"locus YOR184W, strain ser1, stronger effect = lower value",1.02
same,normalized growth,"locus YOR231W, strain MKK1, stronger effect = lower value",1.02
same,normalized growth,"locus YOR265W, strain rbl2, stronger effect = lower value",1.04
same,normalized growth,"locus YOR270C, strain vph1, stronger effect = lower value",0.999
same,normalized growth,"locus YOR290C, strain snf2, stronger effect = lower value",1.01
same,normalized growth,"locus YOR316C, strain cot1, stronger effect = lower value",1.01
same,normalized growth,"locus YPL051W, strain arl3, stronger effect = lower value",1.03
same,normalized growth,"locus YPL078C, strain atp4, stronger effect = lower value",1.01
same,normalized growth,"locus YPL106C, strain sse1, stronger effect = lower value",1
same,normalized growth,"locus YPL240C, strain hsp82, stronger effect = lower value",1.02
same,normalized growth,"locus YPL256C, strain CLN2, stronger effect = lower value",1.06
same,normalized growth,"locus YPR119W, strain clb2, stronger effect = lower value",1.02
same,normalized growth,"locus YPR141C, strain kar3, stronger effect = lower value",1.02
same,normalized growth,"locus YPR163C, strain tif3, stronger effect = lower value",1.01
same,normalized growth,"locus YPR167C, strain met16, stronger effect = lower value",1.03
same,normalized growth,"strain wtn01, stronger effect = lower value",1
